The compounds below were run on PDGFRA.
`O=C(Nc1ccccc1)Nc1ccc(Oc2ccc3nccn3n2)cc1` was tested, and the Kd was 71 nM.
Work on `Cc1ccc(NC(=O)c2cccc(C#N)c2)cc1-c1ccc(C(=O)Nc2ccncc2)cc1` [GSK1398463] yielded a Kd of 170 nM.
Work on `Cn1ccc2ncnc(Oc3ccc(NC(=O)Nc4cccnc4)c(Cl)c3)c21` yielded a Kd of 110 nM.

The compounds below were run on PDGFRB.
`O=C(Nc1n[nH]c2nc(-c3ccco3)c(Br)cc12)c1ccc(CN2CCCC2)cc1.O=C(O)[C@H](O)[C@@H](O)C(=O)O` [SB-742352] gave a Kd of 67 nM.
For `O=C(Nc1ccccc1)Nc1ccc(Oc2ccc3nccn3n2)cc1`, the Kd was 62 nM.
`Cc1ccc(NC(=O)c2cccc(C#N)c2)cc1-c1ccc(C(=O)Nc2ccncc2)cc1` [GSK1398463] gave a Kd of 13 nM.
With `Cn1ccc2ncnc(Oc3ccc(NC(=O)Nc4cccnc4)c(Cl)c3)c21` the Kd was 95 nM.
Compound `COc1cc2c(Nc3cccc(NC(=O)c4ccccc4)c3)ncnc2cc1OCCCN1CCOCC1` [GSK223810] has a Kd of 560 nM.
For `COc1ccc(NC(=O)Nc2ccc(C)c(-c3ccc(C(=O)Nc4ccncc4)cc3)c2)cc1` [GSK1398475], the Kd was 48 nM.
`CC(=O)Nc1n[nH]c2ncc(-c3ccccc3)cc12` [SB-548492] gave a Kd of 270 nM.

These compounds were tested on PDPK1.
For `CC(C)(C)OC(=O)NC1CCCN(c2cc(-c3ccc4c(N)n[nH]c4c3)nc(N)n2)C1` (centres unmarked) [GSK2286096], the Kd was 37 nM.
In the case of `Nc1nc(-c2ccc3c(N)n[nH]c3c2)cc(N2CCCCC2)n1` [GSK2228768], the Kd is reported as 540 nM.
For `CSc1ccc(NC2=C(c3ccccc3Cl)C(=O)NC2=O)cc1` [SB-342411], the Kd was > 10000 nM.
For `COc1cc2c(Nc3cccc(NC(=O)c4ccccc4)c3)ncnc2cc1OCCCN1CCOCC1` [GSK223810], the Kd was > 10000 nM.

Source: publication PMC5540273 (PLoS ONE, 2017)
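Note: kd values determined as follow-up on hits from a single-replicate KINOMEscan panel screen.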
